Screening data (PubChem)
A647 autofl: qHTS Assay for Spectroscopic Profiling in A647 Spectral Region | max dye-equivalent concentration, M | Compound fluorescence, A647 channel (570/671 nm), Tris buffer | 59,000 tested, under 10 active
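Compound fluorescence was measured in 100 mM Tris buffer, pH 8.0, after 15 min at room temperature, using 570 nm excitation and 671 nm emission filters. Signal was normalized to a per-plate Alexa 647 standard curve and expressed as dye-equivalent concentration at each compound concentration.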
Fluorescein autfl: qHTS Assay for Spectroscopic Profiling in Fluorescein Spectral Region; max fluorescein-equivalent concentration, M; Compound autofluorescence, 480/540 nm, fluorescein-equivalent; stronger effect = higher value; actives 0.91% (n = 59,000); AID 593, 2007; in the data active = max fluorescein-equivalent concentration above about 10 nM; inconclusive = between about 1.1 nM and that limit
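First, buffer (100 mM Tris, pH 8.0) dispensed; second, compounds and fluorescein standards pinned in; third, 15 min room-temperature incubation; finally, imaging at ex 480 nm/em 540 nm. Fluorescence normalized against the six-point fluorescein curve.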
Rhodamine fluor: qHTS Assay for Spectroscopic Profiling in Rhodamine Spectral Region. Rhodamine-region fluorescence, 547/598 nm, Tris buffer; stronger effect = higher value. max dye-equivalent concentration, M. actives 0.05% (n = 59,000). AID 594, 2007; in the data active = max dye-equivalent concentration above about 11 nM; inconclusive = between about 1.1 nM and that limit
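Intensities are converted to rhodamine-equivalent concentration using a six-point rhodamine standard on each plate. Compounds sit 15 min at room temperature in 100 mM Tris buffer, pH 8.0; read uses the 547/598 nm excitation/emission pair.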
A488 autofl: qHTS Assay for Spectroscopic Profiling in A488 Spectral Region; compound autofluorescence, A488 spectral region, dye equivalency; Compound Type: qHTS ECL - MLSMR; max dye equivalency, M; actives 0.1% (n = 59,000)
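Intrinsic compound fluorescence is measured in 100 mM Tris buffer at pH 8.0 following 15 min incubation at room temperature. Intensities at 480 nm excitation/540 nm emission are calibrated to an on-plate A488 concentration series, giving dye-equivalent concentrations.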
Texas Red fluor: qHTS Assay for Spectroscopic Profiling in Texas Red Spectral Region; Compound fluorescence, Texas Red channel, 547/618 nm; stronger effect = higher value; max dye-equivalent concentration, M; actives 0.06% (n = 59,000); AID 587, 2007; in the data active = max dye-equivalent concentration above about 10 nM; inconclusive = between about 1.1 nM and that limit
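Dye-equivalent concentrations come from scaling compound signal (ex 547, em 618 nm) to six Texas Red standard concentrations run on every plate, after 15 min room-temperature incubation in pH 8.0 Tris (100 mM).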
Resorufin fluor: qHTS Assay for Spectroscopic Profiling in Resorufin Spectral Region; Compound fluorescence, resorufin region 547/598 nm, buffer; stronger effect = higher value; max dye-equivalent concentration, M; actives 0.04% (n = 59,000); AID 588, 2007
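Read-out: intrinsic compound fluorescence at ex 547/em 598 nm after 15 min at RT in pH 8.0 Tris (100 mM). Values expressed as resorufin-equivalent concentration from per-plate standard series.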
A number is an active result. A selection: hits, their analogues and other compounds. The true share with any hit is near 0.96%. Unless noted, no rule for the calls is given here.

`O=C(O)c1ccc2c3c(ncnc13)-c1ccccc1C2=O` gave A647 autofl inactive, Fluorescein autfl 1.4e-08M, Rhodamine fluor inactive, A488 autofl inactive, Texas Red fluor inconclusive and Resorufin fluor inactive.
`N#CC(C(=O)NC1CC1)c1nc2ccccc2nc1N1CCCC1` (centres undefined) gave A647 autofl inactive, Fluorescein autfl 1.79e-07M, Rhodamine fluor inactive, A488 autofl inconclusive, Texas Red fluor inconclusive and Resorufin fluor inactive.
Cc1ccc(/C=c2\s/c(=C(/C#N)C(=O)N3CCCC3)n(Cc3ccco3)c2=O)s1 was read as A647 autofl inactive, Fluorescein autfl 6.39e-08M, Rhodamine fluor inactive, A488 autofl inconclusive, Texas Red fluor inconclusive and Resorufin fluor inactive.
`O=C(c1csc2ccccc12)n1cccn1` gave A647 autofl inactive, Fluorescein autfl inactive, Rhodamine fluor inactive, A488 autofl inactive, Texas Red fluor inactive and Resorufin fluor inactive.
N#CC(C(=O)NC1CCCCC1)c1nc2ccccc2nc1N1CCN(c2ccc(F)cc2)CC1 (centres undefined) was read as A647 autofl inactive, Fluorescein autfl 3.52e-07M, Rhodamine fluor inactive, A488 autofl 2.01e-08M, Texas Red fluor inactive and Resorufin fluor inactive.
For CCC(C)n1c(-c2cccs2)nc2nc3ccccc3nc21 (centres undefined) the results were A647 autofl inactive, Fluorescein autfl inactive, Rhodamine fluor inactive, A488 autofl inactive, Texas Red fluor inactive and Resorufin fluor inactive.
`N#CC(C(=O)NC1CCCCC1)c1nc2ccccc2nc1N1CCCCC1` (centres undefined) gave A647 autofl inactive, Fluorescein autfl inconclusive, Rhodamine fluor inactive, A488 autofl inactive, Texas Red fluor inactive and Resorufin fluor inactive.
`C[C@H](O)C(=O)C1=Nc2c(nc(N)[nH]c2=O)NC1` gave A647 autofl inactive, Fluorescein autfl 4e-08M, Rhodamine fluor inactive, A488 autofl inconclusive, Texas Red fluor inconclusive and Resorufin fluor inactive.
Screening Cc1ccc(NC(=O)COC(=O)CCc2c[nH]c(=O)[nH]2)cc1 returned A647 autofl inactive, Fluorescein autfl inconclusive, Rhodamine fluor inactive, A488 autofl inactive, Texas Red fluor inactive and Resorufin fluor inactive.
`CCCn1nnnc1SCC(=O)c1ccc2c(c1)OCCO2` gave A647 autofl inactive, Fluorescein autfl inconclusive, Rhodamine fluor inactive, A488 autofl inactive, Texas Red fluor inactive and Resorufin fluor inactive.
`O=C(O)c1ccc2c(c1C(=O)O)C(=O)OC2(c1ccc(O)cc1)c1ccc(O)cc1` gave A647 autofl inactive, Fluorescein autfl inactive, Rhodamine fluor inactive, A488 autofl inactive, Texas Red fluor inactive and Resorufin fluor inactive.
`C1=C(c2ccc(-c3ccccc3)cc2)Nc2ncnn2C1c1ccco1` (centres undefined) gave A647 autofl inactive, Fluorescein autfl 1.4e-07M, Rhodamine fluor inactive, A488 autofl inconclusive, Texas Red fluor inactive and Resorufin fluor inactive.
Cc1ccc([C@@H]2C3COCC=C3C(C#N)=C(N)C2(C#N)C#N)o1 (some centres undefined) was read as A647 autofl inactive, Fluorescein autfl 1.16e-08M, Rhodamine fluor inactive, A488 autofl inactive, Texas Red fluor inactive and Resorufin fluor inactive.
For CCCCCc1c(C)nc(N2CCOCC2)[nH]c1=O the results were A647 autofl inactive, Fluorescein autfl inactive, Rhodamine fluor inactive, A488 autofl inactive, Texas Red fluor inactive and Resorufin fluor inactive.
`COc1ccc2c(C)cc(SCC(=O)N3CCOCC3)nc2c1` gave A647 autofl inactive, Fluorescein autfl 5.88e-08M, Rhodamine fluor inactive, A488 autofl inconclusive, Texas Red fluor inactive and Resorufin fluor inactive.
For COc1ccc(O)c(C(=O)c2cc(C#N)c(=O)n(-c3c(C)n(C)n(-c4ccccc4)c3=O)c2)c1 the results were A647 autofl inactive, Fluorescein autfl 1.21e-07M, Rhodamine fluor inactive, A488 autofl inconclusive, Texas Red fluor inactive and Resorufin fluor inactive.
O=C1CN(/N=C\c2ccc([N+](=O)[O-])o2)C(=O)N1 was read as A647 autofl inactive, Fluorescein autfl 1.61e-07M, Rhodamine fluor inactive, A488 autofl inconclusive, Texas Red fluor inconclusive and Resorufin fluor inactive.
For Cc1cc2c(c(=O)o1)C1(C(=O)N(CC(=O)O)c3ccccc31)C(C#N)=C(N)O2 (centres undefined) the results were A647 autofl inactive, Fluorescein autfl 1.3e-08M, Rhodamine fluor inactive, A488 autofl inactive, Texas Red fluor inactive and Resorufin fluor inactive.
CCOC(=O)c1cc2c(=O)n3ccccc3nc2n(Cc2ccc(Cl)cc2)c1=N was read as A647 autofl inactive, Fluorescein autfl 3.41e-07M, Rhodamine fluor inactive, A488 autofl 2.56e-08M, Texas Red fluor inactive and Resorufin fluor inactive.
For N#CC1=C(N)N(c2ccccc2)C(c2ccccc2)C1(C#N)C#N (centres undefined) the results were A647 autofl inactive, Fluorescein autfl inconclusive, Rhodamine fluor inactive, A488 autofl inactive, Texas Red fluor inactive and Resorufin fluor inactive.
Cn1ccnc1SCC(=O)c1cc2ccccc2o1 was read as A647 autofl inactive, Fluorescein autfl inactive, Rhodamine fluor inactive, A488 autofl inactive, Texas Red fluor inactive and Resorufin fluor inactive.
Screening COc1ccc2cnn(-c3ccccc3C)c(=O)c2c1OC returned A647 autofl inactive, Fluorescein autfl inconclusive, Rhodamine fluor inactive, A488 autofl inactive, Texas Red fluor inactive and Resorufin fluor inactive.
For Cc1c(N=C2Nc3cccc4cccc2c34)c(=O)n(-c2ccccc2)n1C the results were A647 autofl inactive, Fluorescein autfl 1.54e-07M, Rhodamine fluor inactive, A488 autofl inconclusive, Texas Red fluor inactive and Resorufin fluor inactive.
`C=CCn1c(=S)[nH]c2nc3c(cc2c1=O)CCCC3` gave A647 autofl inactive, Fluorescein autfl inactive, Rhodamine fluor inactive, A488 autofl inactive, Texas Red fluor inactive and Resorufin fluor inactive.
`Cc1cccc(C#Cc2ccccc2)n1` gave A647 autofl inactive, Fluorescein autfl inconclusive, Rhodamine fluor inactive, A488 autofl inactive, Texas Red fluor inconclusive and Resorufin fluor inactive.
Screening Cc1cccc(C)c1Nc1nnc(SCC(=O)NCc2ccco2)s1 returned A647 autofl inactive, Fluorescein autfl inconclusive, Rhodamine fluor inactive, A488 autofl inactive, Texas Red fluor inactive and Resorufin fluor inactive.
For CCC1(C)Cc2c(C#N)c(N)sc(=S)c2CO1 (centres undefined) the results were A647 autofl inactive, Fluorescein autfl 1.03e-08M, Rhodamine fluor inactive, A488 autofl inactive, Texas Red fluor inactive and Resorufin fluor inactive.
